From PubChem BioAssay AID488969 (Vanderbilt High Throughput Screening Facility, 2010)
The full ranking holds about 110,000 compounds; the median of “z-score” is about -0.1, and the highest 2% start at about 2. This is one part of a sample in which the highest values are shown more often than they occur. Calls of active or inactive are those of the source.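 The calls were made as follows: active = z-score in the third read window above 3 or below -3; inactive = the rest.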

Biological target: Metabotropic glutamate receptor 8 (Rattus norvegicus) (UniProt P70579)
Sequence (P70579 whole entry, looked up): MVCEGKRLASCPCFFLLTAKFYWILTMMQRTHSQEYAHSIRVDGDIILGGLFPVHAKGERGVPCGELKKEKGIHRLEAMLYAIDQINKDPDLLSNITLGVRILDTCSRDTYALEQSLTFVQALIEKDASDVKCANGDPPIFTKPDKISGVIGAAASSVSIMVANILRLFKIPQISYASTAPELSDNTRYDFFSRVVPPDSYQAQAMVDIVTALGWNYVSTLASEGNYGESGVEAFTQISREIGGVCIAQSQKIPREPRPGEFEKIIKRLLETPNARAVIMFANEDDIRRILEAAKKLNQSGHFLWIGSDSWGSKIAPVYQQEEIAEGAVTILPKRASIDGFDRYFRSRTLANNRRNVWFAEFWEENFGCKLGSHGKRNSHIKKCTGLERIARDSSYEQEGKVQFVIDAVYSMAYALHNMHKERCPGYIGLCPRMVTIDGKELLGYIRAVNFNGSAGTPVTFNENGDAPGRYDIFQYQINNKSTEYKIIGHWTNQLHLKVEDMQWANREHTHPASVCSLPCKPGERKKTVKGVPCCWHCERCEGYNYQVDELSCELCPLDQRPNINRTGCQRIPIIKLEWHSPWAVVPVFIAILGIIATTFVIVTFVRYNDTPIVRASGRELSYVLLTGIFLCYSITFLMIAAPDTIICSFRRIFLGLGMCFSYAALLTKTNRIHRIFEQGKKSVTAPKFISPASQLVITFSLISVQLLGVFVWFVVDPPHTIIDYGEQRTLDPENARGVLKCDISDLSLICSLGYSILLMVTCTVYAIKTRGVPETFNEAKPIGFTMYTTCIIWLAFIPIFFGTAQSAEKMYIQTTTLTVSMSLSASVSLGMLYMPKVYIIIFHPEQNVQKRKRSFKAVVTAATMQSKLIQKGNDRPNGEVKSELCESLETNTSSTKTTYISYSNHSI
Assay: rat mGluR8 modulators via GIRK flux, primary screen, cell-based, thallium flux, HTS (AID 488969)
Conditions: HEK293 rat mGluR8, GIRK (G protein-gated inwardly rectifying potassium channel) thallium flux, FluoZin2; at 10 µM; stronger effect = higher value; submaximal glutamate (EC20) added with thallium

Going from `C=CCN1C(=O)C(CC(=O)Nc2ccccc2)SC1=Nc1c(C)n(C)n(-c2ccccc2)c1=O` (configuration not stated) to `CC(C)CNC(=O)c1ccccc1NC(=O)Nc1ccccc1`, the z-score falls from 1.07 to 0.337.

First: COc1cc(/C=C(\C#N)c2nc(-c3cc4ccccc4oc3=O)cs2)ccc1O
Second: O=C(NCc1ccc2c(c1)OCO2)c1cc2ccccc2o1
The z-score of the first is lower: -2.33 for the first, -0.522 for the second.

Compared with `CCC(=O)Nc1ccc(NC(=O)CN2CCCC(C)C2)c(Cl)c1` (configuration not stated), `CC(=O)c1cc2c(cc1NC(=O)CN1CCCCC1C)OCO2` (configuration not stated) is higher in z-score: -0.146 for the first, -0.0192 for the second.

Compared with `Cc1nn(CC(O)COc2ccc3c(c2)CCC3)c(C)c1C` (configuration not stated), `Cc1ccc2c(c1)c1c(n2CC(O)Cn2nc(C)c(Br)c2C)CCCC1` (configuration not stated) is higher in z-score: -0.0908 for the first, 0.191 for the second.

Compared with `Cc1nc2cc(Nc3nnc(-c4ccccc4)c4ccccc34)ccc2n1C`, `CN(C)c1ccc(/C=N\Nc2nc(-c3ccccc3)cc(=O)[nH]2)cc1` is higher in z-score: -0.174 for the first, -0.138 for the second.

First: CN1CCN(C(=O)NC2CCCCC2)CC1
Second: O=C(C1CCCCN1S(=O)(=O)c1ccc(F)cc1)N1CCN(c2ccccc2F)CC1 (configuration not stated)
The z-score of the first is higher: -0.173 for the first, -0.386 for the second.

Compared with `CCOP(=O)(O)c1ccccc1OCCCCCOc1ccccc1P(=O)(O)OCC`, `COc1ccc(OCCC(=O)OCC(=O)NCc2ccccc2)cc1` is lower in z-score: -0.285 for the first, -0.332 for the second.

Compared with `CCOC(=O)c1c(N)nn(C(=O)CC)c1-c1ccccc1`, `CCN(CC)C(=O)COc1cc(C)cc2oc(=O)cc(-c3ccccc3)c12` is higher in z-score: -0.667 for the first, -0.189 for the second.

First: CCOc1ccccc1-c1nc(C(N)=O)c2[nH]c(=O)n(-c3cccc(C)c3)c2n1
Second: Cc1cccc(-n2c(C)nc3cc(C(=O)NCc4ccc5c(c4)OCO5)ccc32)c1
The z-score of the first is lower: -1.43 for the first, 0.471 for the second.

Compared with `C/C(=N/Nc1ccc(F)cc1)c1ccc(Cl)s1`, `C/C(=N\NC(=O)C(=O)Nc1cccc(C(F)(F)F)c1)c1ccc(Cl)s1` is higher in z-score: 0.13 for the first, 0.376 for the second.

Compared with `C/C(=N\NC(=S)NC(C)C)c1ccc(-n2ccnc2)cc1`, `CC(C)NC(=S)Nc1cccc2cnccc12` is higher in z-score: -0.306 for the first, -0.271 for the second.

First: COc1cc(/C(C)=N/NC(=S)NC(C)C)cc(OC)c1OC
Second: COc1ccc(NC(=S)N/N=C2\CC(C)(C)Oc3ccc(OC)cc32)cc1
The z-score of the first is higher: -0.0595 for the first, -0.239 for the second.

First: C/C(=N\NC(N)=S)c1ccc(Cl)s1
Second: CC(C)(C)c1cc[n+](/C(C(=S)NC2CC2)=C(/[O-])c2ccc(Cl)s2)cc1
The z-score of the first is higher: 2.19 for the first, -0.275 for the second.

Compared with `Cc1noc(C)c1COc1cccc(C(=O)OCC(=O)NC(=O)c2ccc(OC(F)F)cc2)c1`, `COc1ccc(C(=O)COC(=O)CNC(=O)c2cc(OC)cc(OC)c2)cc1` is higher in z-score: -0.262 for the first, -0.208 for the second.

First: N/C(=N\OC(=O)c1cccc(Br)c1)c1ccc(Br)cc1
Second: COc1ccc(CNC(=O)CSc2ccc(Br)cc2)cc1OC
The z-score of the first is lower: -0.325 for the first, 0.192 for the second.

First: NC(=O)C(Cc1ccccc1)NS(=O)(=O)c1ccc(N2CCCC2=O)cc1 (configuration not stated)
Second: CSCCC(NS(=O)(=O)c1ccc2c(c1)oc(=O)n2C)C(=O)NC1CCCc2ccccc21 (configuration not stated)
The z-score of the first is higher: 0.443 for the first, 0.148 for the second.

First: CCC(C)NC(=O)c1ccccc1C(=O)NC(C)CC (configuration not stated)
Second: CCC(C)NC(=O)COc1ccc(Br)c(C)c1 (configuration not stated)
The z-score of the first is higher: 0.631 for the first, 0.482 for the second.

First: Cc1cccc(CN(CC(=O)N/N=C/c2ccco2)S(=O)(=O)c2ccc(Cl)cc2)c1
Second: Cc1ccc(N(CC(=O)NCc2ccco2)S(=O)(=O)c2ccccc2)cc1
The z-score of the first is higher: 0.848 for the first, 0.374 for the second.

Compared with `CCN(CC)C(=O)C1CCCN(C(=O)Nc2ccc(NC(=O)N3CCCC(C(=O)N(CC)CC)C3)cc2)C1` (configuration not stated), `O=C(CSc1nnnn1-c1cccc2c1CCCC2)N1CCCC1` is higher in z-score: -0.196 for the first, 0.0215 for the second.

Compared with `COC(=O)CSc1nnc(-c2cccnc2)n1-c1cccc(OC)c1`, `COc1ccc(NC(=S)Nc2cccc3cnccc23)cc1` is lower in z-score: 0.978 for the first, -0.198 for the second.

First: Cn1c(=O)oc2cc(S(=O)(=O)NC3CCCc4ccccc43)ccc21 (configuration not stated)
Second: O=c1cc(NS(=O)(=O)c2ccccc2)nc(SCc2ccc(Cl)cc2)[nH]1
The z-score of the first is lower: 0.254 for the first, 0.485 for the second.

First: CCc1ccc2oc(-c3cccc(N)c3)nc2c1
Second: COc1cccc(Nc2nc(C)cc(C)c2C#N)c1
The z-score of the first is lower: -0.135 for the first, -0.0986 for the second.

Going from `Cc1cc(C(=O)CSc2n[nH]c(N)n2)c(C)n1-c1cccc(F)c1` to `Cc1cc(C(=O)CSc2n[nH]c(N)n2)c(C)n1-c1ccc(F)cc1`, the z-score rises from -1.69 to -0.628.

Going from `COc1ccc(NS(=O)(=O)c2ccc(NC(=O)c3ccc(N(C)S(C)(=O)=O)cc3)cc2)c(OC)c1` to `CC(=O)c1cccc(NC(=O)c2ccc(N(Cc3ccccc3)S(C)(=O)=O)cc2)c1`, the z-score falls from -0.141 to -0.207.

First: COC(=O)C1=C(C)NC(=O)/C1=C\c1cccs1
Second: COC(=O)C1=C(C)N(C)C(=O)/C1=C\c1ccco1
The z-score of the first is lower: -0.512 for the first, -0.144 for the second.

First: CC(=O)c1nc(N2C(=O)CC(Cc3cccc(C)c3)C2=O)sc1C (configuration not stated)
Second: CC(=O)c1nc(N2C(=O)CC(Cc3ccc(C)cc3)C2=O)sc1C (configuration not stated)
The z-score of the first is higher: -0.395 for the first, -0.714 for the second.

Going from `CC(=O)c1nc(N2C(=O)CC(Cc3cc(C)cc(C)c3)C2=O)sc1C` (configuration not stated) to `Cc1ccc(Cn2c(CN3CC(C)OC(C)C3)nc3c2c(=O)[nH]c(=O)n3C)cc1` (configuration not stated), the z-score falls from 2.19 to 0.0226.

Going from `c1cc2c3c(cccc3c1)NC1(CCCCC1)N2` to `CC(C)(C)C1CCC2(CC1)NC(=S)N(c1ccccc1)N2` (configuration not stated), the z-score rises from -0.436 to 0.0264.

Compared with `Cc1cc(NC(=O)c2ccc(COc3ccc(Cl)c(C)c3)o2)no1`, `COc1ccc(CNC(=O)CCc2c(C)nc3ncnn3c2C)cc1` is higher in z-score: -0.225 for the first, 0.418 for the second.

Compared with `O=C(NC1CC1)c1ccc2c3c(cccc13)CC2`, `CC1CCCC(C)N1C(=O)CSc1nnnn1-c1cccc2c1CCCC2` (configuration not stated) is lower in z-score: -0.311 for the first, -0.621 for the second.

Going from `N=c1sccn1CC(=O)Nc1cc(Cl)ccc1Oc1ccccc1` to `S=C(Nc1cccc(Cl)c1)Nc1cccc2cnccc12`, the z-score rises from 1.02 to 2.74.

Going from `Cc1ccccc1NC(=S)/C(=C(\[O-])c1ccc(C)c([N+](=O)[O-])c1)[n+]1ccccc1` to `Cc1c(Cl)cccc1NC(=S)/C(=C(\[O-])c1ccc(Cl)s1)[n+]1ccccc1`, the z-score rises from 0.013 to 2.24.

First: COc1ccccc1NC(=S)Nc1cccc2cnccc12
Second: CCCCNC(=S)Nc1cccc2cnccc12
The z-score of the first is higher: -0.138 for the first, -0.208 for the second.

Going from `Cc1cc(C)nc(N2CCCC(C(=O)NCC(c3ccccc3)c3ccccc3)C2)n1` (configuration not stated) to `O=C(Cn1nnc(-c2ccccc2)n1)OCc1csc(-c2ccccc2)n1`, the z-score falls from 0.0177 to -0.49.

Going from `COc1ccc(S(=O)(=O)N(C)CC(=O)Nc2ccc(C(F)(F)F)cc2)cc1Cl` to `COc1ccc(S(=O)(=O)N(C)CC(=O)NCc2ccco2)cc1`, the z-score falls from 1.57 to -0.29.

Compared with `CCc1c(C)nc2ncnn2c1Nc1ccc(C(C)=O)cc1`, `COc1ccc(Nc2nc(C)cc(C)c2C#N)cc1` is higher in z-score: 0.0606 for the first, 0.405 for the second.

First: O=C(CSc1ncn[nH]1)Nc1nc(-c2ccccc2)cs1
Second: O=C(CSc1nnc(-c2ccc(F)cc2)o1)Nc1ccccc1N1CCOCC1
The z-score of the first is higher: 0.0129 for the first, -0.906 for the second.

First: Cc1ccc(C(=O)N/C(=C/c2ccco2)C(=O)Nc2cccc(C)c2)cc1
Second: Cc1ccc(Cn2c(NCCc3ccccc3)nc3c2c(=O)n(C)c(=O)n3C)cc1
The z-score of the first is lower: -0.287 for the first, -0.251 for the second.

Compared with `COCCn1c(C)cc(C(=O)CN2C(=O)NC3(CCCCCCC3)C2=O)c1C`, `COc1ccc2[nH]c(C)c(C(=O)CN3CCOCC3)c2c1` is lower in z-score: 0.319 for the first, 0.0884 for the second.

Compared with `Cc1ccc2c(c1)c1c(n2CC(O)Cn2c(C)nc3ccccc32)CCCC1` (configuration not stated), `Cc1ccc2c(c1)c1c(n2CC(O)CNC(C)(C)C)CCCC1` (configuration not stated) is higher in z-score: -0.427 for the first, 2.4 for the second.

First: O=C(NCc1cccs1)c1nc2c(nnn2Cc2ccc(F)cc2)c(=O)[nH]1
Second: CN(CCCC(=O)NCc1ccco1)S(=O)(=O)c1ccccc1
The z-score of the first is lower: -1 for the first, 2.39 for the second.

First: Cc1cc(N/C=C\c2nnnn2-c2ccccc2)no1
Second: CC(C)n1c(NCCc2ccccc2)nc2c1c(=O)n(C)c(=O)n2C
The z-score of the first is lower: -0.374 for the first, 2.39 for the second.

Compared with `Cc1ccc(-n2nc3c(Cl)nnc(C)c3c2C)cc1`, `C=CCn1c(NCCc2ccccc2)nc2c1c(=O)n(C)c(=O)n2C` is lower in z-score: 0.701 for the first, 0.0292 for the second.

Going from `NS(=O)(=O)c1ccc(Cc2ncc(C(F)(F)F)cc2Cl)s1` to `COn1c(=S)[nH]c2ccccc2c1=O`, the z-score falls from 1.4 to 1.06.

Compared with `COc1ccc2[nH]c(C)c(C(=O)CN3CC(C)OC(C)C3)c2c1` (configuration not stated), `COc1ccc2c(C(=O)CN3CC(C)OC(C)C3)c[nH]c2c1` (configuration not stated) is lower in z-score: 2.96 for the first, -0.0527 for the second.

Compared with `O=S1(=O)CC(N2CCOCC2)c2ccccc21` (configuration not stated), `CC(C)n1c(=O)[nH]c2ccccc21` is higher in z-score: -0.0158 for the first, 1.11 for the second.

First: CN(C(=O)COC(=O)C1CCN(S(=O)(=O)c2cccs2)CC1)C1CCS(=O)(=O)C1 (configuration not stated)
Second: CCOc1cc2[nH]c(=S)n(CCN3CCC(C)CC3)c(=O)c2cc1OCC
The z-score of the first is lower: 0.776 for the first, 0.809 for the second.

Compared with `CCOc1cc2[nH]c(=S)n(CCCN(CC)CC)c(=O)c2cc1OCC`, `CCN(CC)CCn1c(=S)[nH]c2ccccc2c1=O` is lower in z-score: -0.475 for the first, -2.46 for the second.

Compared with `COc1nc2ccccc2c(=O)n1OCC(C)C`, `CC(C)N(CCn1c(=S)[nH]c2ccccc2c1=O)C(C)C` is higher in z-score: 0.0226 for the first, 2.64 for the second.

First: CN(C)CCn1c(=S)[nH]c2ccccc2c1=O
Second: CC(C)n1c(=S)[nH]c2ccccc21
The z-score of the first is lower: -0.191 for the first, -0.0644 for the second.

In the case of `C/C(=N\NC(=S)NC(C)C)c1ccc(Cl)s1`, the z-score is reported as 5.46 (active).
In the case of `CCC(C)NC(=O)c1ccccc1NC(=O)Nc1ccccc1` (configuration not stated), the z-score is reported as 6.32 (active).
`CC(C)CC(NS(=O)(=O)c1ccc2c(c1)oc(=O)n2C)C(=O)NC1CCCc2ccccc21` (configuration not stated) was tested, and the z-score was 5.09 (active).
With `Cc1cc(C(=O)CSc2n[nH]c(N)n2)c(C)n1-c1cc(F)ccc1F` the z-score was 6.6 (active).
In the case of `COC(=O)C1=C(C)NC(=O)/C1=C\c1ccco1`, the z-score is reported as 8.73 (active).
For `CC(C)(C)C1CCC2(CC1)Nc1cccc3cccc(c13)N2`, the z-score was 4.88 (active).
`C=C(C)CNC(=S)Nc1cccc2cnccc12` was tested, and the z-score was 3.1 (active).
`O=C(CSc1nnnn1-c1cccc2c1CCCC2)NC1CCCC1` was tested, and the z-score was 5.15 (active).
`COc1ccc(Nc2nc(C)cc(C)c2C#N)cc1OC` was tested, and the z-score was 6.74 (active).
With `CC(C)COn1c(=S)[nH]c2ccccc2c1=O` the z-score was 3.03 (active).
For `CC(C)n1c(=S)[nH]c2ccccc2c1=O`, the z-score was 9.16 (active).
`CCOc1cc2[nH]c(=S)n(C(C)C)c(=O)c2cc1OCC` was tested, and the z-score was 9.84 (active).
